Source: PubChem BioAssay AID1159580 (chemical genetic matrix, 2015)
Among all 5,500 compounds or so, about 2,000 (36%) were called active. Inconclusive results (about 18%) are left out. No stated cut-off is given here; in the data, active means normalized growth mostly below about 0.91 (no sharp cut-off); inconclusive means no clear call, values can overlap the other calls; inactive means mostly above about 0.92. The list shows a part of the results.

Assay: chemical genetic growth profiling, strain panel (AID 1159580);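 further: tested at 20 µM; growth read once vehicle control cultures reached saturation at 30 °C; 1 = growth at the plate median or of vehicle wells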
Settings: S. cerevisiae deletion strains, growth OD

Measured: normalized growth

S=C(Nc1ccccc1)Nc1nccs1
inactive: locus YAL013W, strain DEP1, stronger effect = lower value 1.01 | locus YAL040C, strain CLN3, stronger effect = lower value 1.01 | locus YCL061C, strain MRC1 (second series), stronger effect = lower value 0.993 | locus YDR150W, strain NUM1, stronger effect = lower value 0.974 | locus YDR363W, strain ESC2, stronger effect = lower value 0.977 | locus YER002W, strain NOP16, stronger effect = lower value 0.991 | locus YGR078C, strain PAC10, stronger effect = lower value 0.988 | locus YMR307W, strain GAS1, stronger effect = lower value 0.993 | locus YNL175C, strain NOP13, stronger effect = lower value 0.999 | locus YNL197C, strain WHI3, stronger effect = lower value 0.993 | locus YNL224C, strain SQS1, stronger effect = lower value 0.995 | locus YPL055C, strain LGE1, stronger effect = lower value 0.948
active: locus YNL153C, strain GIM3, stronger effect = lower value 0.772
